Laboratory results taken from PubChem BioAssay (NCI).
Where “and” joins values, the source holds several entries; their conditions need not be identical. Identical values can stand only once. About 83,000 compounds went through this panel and 20% of them were active in at least one assay; those are over-represented in the sample as a whole.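 Values shown are percent growth following 48 h exposure of cells in 96-well plates to a single concentration of compound; below 10 was considered active.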 Calls of active or inactive are those of the source.

Key:
Test in all cases: NCI-60 one-dose screen, 48 h (100 = growth as untreated, 0 = no growth, -100 = all killed)
Conditions in all cases: 10 µM unless noted
SK-MEL-2 melanoma = system: SK-MEL-2 melanoma
EKVX NSCLC = system: EKVX NSCLC
SN12C renal = system: SN12C renal
UO-31 renal = system: UO-31 renal
TK-10 renal = system: TK-10 renal
ACHN renal = system: ACHN renal
CAKI-1 renal = system: CAKI-1 renal
A498 renal = system: A498 renal
CCRF-CEM leukemia = system: CCRF-CEM leukemia
MOLT-4 leukemia = system: MOLT-4 leukemia
SR leukemia = system: SR leukemia
RPMI-8226 leukemia = system: RPMI-8226 leukemia
OVCAR-8 ovarian = system: OVCAR-8 ovarian
OVCAR-5 ovarian = system: OVCAR-5 ovarian
OVCAR-4 ovarian = system: OVCAR-4 ovarian
SK-OV-3 ovarian = system: SK-OV-3 ovarian
OVCAR-3 ovarian = system: OVCAR-3 ovarian
HS 578T breast = system: HS 578T breast
HL-60(TB) leukemia = system: HL-60(TB) leukemia
IGROV1 ovarian = system: IGROV1 ovarian

SMILES | growth (SK-MEL-2 melanoma) | growth (EKVX NSCLC) | growth (SN12C renal) | growth (UO-31 renal) | growth (TK-10 renal) | growth (ACHN renal) | growth (CAKI-1 renal) | growth (A498 renal) | growth (CCRF-CEM leukemia) | growth (MOLT-4 leukemia) | growth (SR leukemia) | growth (RPMI-8226 leukemia) | growth (OVCAR-8 ovarian) | growth (OVCAR-5 ovarian) | growth (OVCAR-4 ovarian) | growth (SK-OV-3 ovarian) | growth (OVCAR-3 ovarian) | growth (HS 578T breast) | growth (HL-60(TB) leukemia) | growth (IGROV1 ovarian)
CC[CH2][Sn]([Cl])([Cl])[CH2]CC.Oc1ccccc1C=NCCN=Cc1ccccc1O | 34.1% (inactive) and 13.1% (inactive) | 85.2% (inactive) and 75.2% (inactive) | 52.2% (inactive) and 58.8% (inactive) | 53.9% (inactive) and 32.8% (inactive) | 17.6% (inactive) and -44.9% (active) | 47.8% (inactive) and 29.3% (inactive) | 50.4% (inactive) and 33.6% (inactive) | 7.69% (active) and -34% (active) | 2.05% (active) and 0.18% (active) | 40.2% (inactive) and 12.6% (inactive) | 24.8% (inactive) and 21.8% (inactive) | -24.1% (active) and -10.1% (active) | 87.8% (inactive) and 72.5% (inactive) | 97.1% (inactive) and 84.2% (inactive) | 69.6% (inactive) | 109% (inactive) and 92.2% (inactive) | 86.8% (inactive) and 44.3% (inactive) | 77.7% (inactive) and 48.6% (inactive) |  | 
C#Cc1cccc(Nc2nc(Cl)nc3cc(NC(=O)CF)ccc23)c1 | 66% (inactive) | 71.4% (inactive) | 91.9% (inactive) | 74% (inactive) | 85.7% (inactive) | 92.5% (inactive) | 55.8% (inactive) | 87.4% (inactive) |  | 80% (inactive) | 22.1% (inactive) |  | 88.2% (inactive) | 78.7% (inactive) | 108% (inactive) | 81.5% (inactive) | 53.5% (inactive) | 84.3% (inactive) | 90.3% (inactive) | 75.4% (inactive)
Cc1cc[c-]cc1.Fc1c[c-]c(-c2ccccn2)c(F)c1.[Pt+2].c1ccc([PH+](c2ccccc2)c2ccccn2)cc1 | 71.8% (inactive) | 65.3% (inactive) | 52.1% (inactive) | 58.4% (inactive) | 75.9% (inactive) | 69% (inactive) | 54.7% (inactive) | 82.7% (inactive) |  | 26% (inactive) | 42.5% (inactive) |  | 34% (inactive) | 63.9% (inactive) | 57.1% (inactive) | 91.7% (inactive) | 46.1% (inactive) | 39.1% (inactive) | 38.2% (inactive) | 53.2% (inactive)
CC[C@H](C)[C@H](NC(=O)c1cnccn1)C(=O)N(C)[C@H](C[C@@H](OC(C)=O)c1nc(C(=O)N[C@@H](Cc2ccccc2)C[C@H](C)C(=O)OC)cs1)C(C)C | 31.3% (inactive) | 43.9% (inactive) | 43.6% (inactive) | 40.7% (inactive) | 48.2% (inactive) | 45.3% (inactive) | 29.4% (inactive) | -7.33% (active) | 12% (inactive) | 17.9% (inactive) | 15.9% (inactive) | 22.5% (inactive) | 15.2% (inactive) | 42.4% (inactive) | 45.9% (inactive) | 20.6% (inactive) | -10.2% (active) | 11.9% (inactive) |  | 32% (inactive)
COc1ccc(CN)cc1OC | 112% (inactive) | 121% (inactive) | 98.7% (inactive) and 98.1% (inactive) | 96.8% (inactive) and 82.6% (inactive) | 127% (inactive) and 115% (inactive) | 103% (inactive) and 95.9% (inactive) | 101% (inactive) | 124% (inactive) and 85% (inactive) | 116% (inactive) and 97.7% (inactive) | 112% (inactive) and 95.2% (inactive) | 104% (inactive) | 112% (inactive) and 105% (inactive) | 109% (inactive) and 102% (inactive) | 110% (inactive) and 94.9% (inactive) | 125% (inactive) and 104% (inactive) | 113% (inactive) and 105% (inactive) | 109% (inactive) and 107% (inactive) | 110% (inactive) and 101% (inactive) |  | 110% (inactive) and 101% (inactive)
COC12CC3C4=CCOC5CC(=O)N6c7ccccc7C1(CCN2C4)C6C53 (centres undefined) | 108% (inactive) | 117% (inactive) | 119% (inactive) | 92.7% (inactive) | 100% (inactive) | 113% (inactive) | 102% (inactive) | 94.6% (inactive) | 99.7% (inactive) |  |  | 104% (inactive) | 91.8% (inactive) | 121% (inactive) | 97.5% (inactive) | 107% (inactive) | 117% (inactive) | 117% (inactive) |  | 108% (inactive)
C[C@]12CC[C@H]3[C@@H](C[C@@H]4SC(Nc5ccccc5)=N[C@@]45C/C(=N/O)CC[C@]35C)[C@@H]1CCC2=O | 69% (inactive) | 86.6% (inactive) | 84.7% (inactive) | 91.5% (inactive) | 102% (inactive) | 60.4% (inactive) | 59.3% (inactive) | 96.3% (inactive) |  | 20.2% (inactive) | 2.15% (active) |  |  | 99.7% (inactive) | 88% (inactive) | 105% (inactive) | 42.9% (inactive) | 65.2% (inactive) | 70.1% (inactive) | 88.4% (inactive)
Cn1cc(-c2csc(-c3cn(CCCCN4CCOCC4)c4ccc(F)cc34)n2)c2cccnc21 | 78.7% (inactive) | 72.7% (inactive) | 72.2% (inactive) | 44.4% (inactive) | 75.4% (inactive) | 86.3% (inactive) | 76.1% (inactive) | 46.7% (inactive) | -59.6% (active) | 46.7% (inactive) | 37% (inactive) |  |  | 79.5% (inactive) | 84.5% (inactive) | 84% (inactive) | 90% (inactive) | 41.1% (inactive) |  | 65.4% (inactive)
COc1ccc2c(c1)c(-c1nc(-c3c[nH]c4ncccc34)cs1)cn2CCCCN1CCOCC1 | 69% (inactive) | 68.4% (inactive) | 61.9% (inactive) | 22.8% (inactive) | 64.4% (inactive) | 17.1% (inactive) | 37.5% (inactive) | 92.3% (inactive) | -8.39% (active) | -21% (active) | -17.5% (active) | -5.6% (active) | 55.6% (inactive) |  | 50.8% (inactive) | 78.2% (inactive) | 58.3% (inactive) | 44.8% (inactive) |  | 36.1% (inactive)
CCCC[C@H]1C(=O)O[C@H](C)[C@H](NC(=O)c2cccc(NC=O)c2O)C(=O)O[C@@H](C)[C@@H]1OC(=O)CC(C)C | 93.4% (inactive) | 57.7% (inactive) | 59.6% (inactive) | 57.3% (inactive) | 49.8% (inactive) | 56.6% (inactive) | 34.5% (inactive) |  | 28.7% (inactive) | 31.1% (inactive) | 49.4% (inactive) |  |  | -27.7% (active) | 40.9% (inactive) | 68% (inactive) | 43.4% (inactive) | -18.5% (active) | 37% (inactive) | 55.6% (inactive)
COC(=O)[C@@H](C)C[C@H](Cc1ccccc1)NC(=O)c1cccc([C@@H](C[C@H](C(C)C)N(C)C(=O)[C@@H](NC(=O)[C@H]2CCCCN2C)C2CC2)OC(C)=O)n1 | 44.2% (inactive) | 54.6% (inactive) | 28.7% (inactive) | 40.6% (inactive) | 23.9% (inactive) | 24.7% (inactive) | 25.7% (inactive) | -4.08% (active) | 16% (inactive) | 14.6% (inactive) | 14.5% (inactive) |  | 14.4% (inactive) | 38.2% (inactive) | 52% (inactive) | 1.39% (active) | -47.5% (active) | 27% (inactive) |  | 23.3% (inactive)
Nc1c(Cl)c(Cl)nc(C(=O)O)c1Cl | 92.5% (inactive) | 86.5% (inactive) | 93.6% (inactive) | 71.1% (inactive) | 99.2% (inactive) | 88.2% (inactive) | 90.1% (inactive) | 138% (inactive) |  | 70.2% (inactive) |  | 123% (inactive) |  |  | 95.4% (inactive) | 99.9% (inactive) | 107% (inactive) | 104% (inactive) | 62.8% (inactive) | 
CC1(C)S[C@H]2CC[C@H]3OC(=O)[C@@H]1N23 | 94.4% (inactive) | 88.4% (inactive) | 119% (inactive) | 53.9% (inactive) | 91.9% (inactive) | 114% (inactive) | 66.6% (inactive) | 93.1% (inactive) |  | 75.1% (inactive) | 92.6% (inactive) | 79.5% (inactive) |  |  | 97.2% (inactive) | 111% (inactive) | 132% (inactive) | 112% (inactive) | 60.9% (inactive) | 39.4% (inactive)
O=C(NCCCN1CC1)Nc1cccc2ccccc12 | 97.1% (inactive) and 97.9% (inactive) | 109% (inactive) and 103% (inactive) | 94.4% (inactive) and 97.5% (inactive) | 97.7% (inactive) and 83.7% (inactive) | 103% (inactive) and 93.3% (inactive) | 93% (inactive) and 87.6% (inactive) | 95.8% (inactive) and 85.1% (inactive) | 124% (inactive) and 86.9% (inactive) | 108% (inactive) and 86.3% (inactive) | 103% (inactive) and 83.7% (inactive) | 102% (inactive) and 87.1% (inactive) | 100% (inactive) and 88.4% (inactive) | 80.1% (inactive) and 79.3% (inactive) | 105% (inactive) and 113% (inactive) | 105% (inactive) and 114% (inactive) |  | 109% (inactive) and 113% (inactive) | 96.2% (inactive) and 106% (inactive) |  | 87.5% (inactive) and 86.9% (inactive)
CSc1cc(/C=C(\C)[C@@H]2C[C@@H]3O[C@]3(C)CCC[C@H](C)[C@H](O)[C@@H](C)C(=O)C(C)(C)[C@@H](O)CC(=O)O2)n(CCNC(=O)OC(C)(C)C)n1 | 75.6% (inactive) | 78.3% (inactive) | 84% (inactive) | 55.5% (inactive) | 76.8% (inactive) | 77.8% (inactive) | 46.4% (inactive) | 56.6% (inactive) | 63.9% (inactive) | 42.7% (inactive) | 37.7% (inactive) | 29.7% (inactive) |  | 59.8% (inactive) | 82.4% (inactive) | 79.9% (inactive) | 28.8% (inactive) | 75.5% (inactive) |  | 54.4% (inactive)
